Screening data: PubChem, National Center for Advancing Translational Sciences (NCATS)
Sfp PPTase inh = inhibitors of Bacillus subtilis Sfp phosphopantetheinyl transferase | 310,000 compounds, 3.5% hits | Q9F4F7 | Potency, µM, usual class: inhibitors | Biochemical Sfp PPTase activity, qHTS;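 note: the enzyme is Sfp with the accession as filed and its product quenches rhodamine fluorescence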
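Reaction rates are the 30-min fluorescence difference (ex 525, em 598 nm) in wells containing 15 nM Sfp, 5 uM rhodamine-CoA and 12.5 uM BHQ-2-YbbR at pH 7.6 with 10 mM MgCl2.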
G9a block = blocks human histone lysine methyltransferase G9a; G9a H3K9 monomethylation, AlphaScreen, 2 h; Q96KQ7; AID 504332; 350,000 compounds, 8.8% hits; Potency, µM (series often up to 102 µM), actives largely listed as inhibitors; note: nearly all actives have a fitted effect of over 75% in size
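Readings reflect AlphaScreen signal from monomethyl-H3K9 antibody detection. HMT at 20 nM; substrate b-H3K9 500 nM; cofactor SAM 20 uM; 2 h RT reaction; compounds tested as titrations in qHTS with 15 min preincubation.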
BAZ2B block = BAZ2B (human) inhibition. Potency, µM (top dose mostly 114 µM), most hits filed as inhibitors. Q9UIF8. 360,000 compounds, 4.4% hits. AID 504333. AlphaScreen BAZ2B-H3K14Ac peptide displacement; note: nearly all actives have a fitted effect of over 60% in size
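Protein-peptide AlphaScreen: BAZ2B 50 nM, b-H3K14Ac 50 nM, 1x PBS pH 7.4 + 0.01% Tween-20. Preincubation 30 min RT; cpd 30 min RT (top 110 uM); beads 20 min RT, light-protected.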
L3MBTL1 block = blocks human L3MBTL1. Q9Y468. AlphaScreen L3MBTL1–H3K9me1 peptide binding. Potency, µM (top dose mostly 57.1 µM), hits mostly inhibitors. 230,000 compounds, 0.66% hits. AID 485360; note: nearly all actives have a fitted effect of over 60% in size
Target sequence (Q9Y468 whole entry, looked up): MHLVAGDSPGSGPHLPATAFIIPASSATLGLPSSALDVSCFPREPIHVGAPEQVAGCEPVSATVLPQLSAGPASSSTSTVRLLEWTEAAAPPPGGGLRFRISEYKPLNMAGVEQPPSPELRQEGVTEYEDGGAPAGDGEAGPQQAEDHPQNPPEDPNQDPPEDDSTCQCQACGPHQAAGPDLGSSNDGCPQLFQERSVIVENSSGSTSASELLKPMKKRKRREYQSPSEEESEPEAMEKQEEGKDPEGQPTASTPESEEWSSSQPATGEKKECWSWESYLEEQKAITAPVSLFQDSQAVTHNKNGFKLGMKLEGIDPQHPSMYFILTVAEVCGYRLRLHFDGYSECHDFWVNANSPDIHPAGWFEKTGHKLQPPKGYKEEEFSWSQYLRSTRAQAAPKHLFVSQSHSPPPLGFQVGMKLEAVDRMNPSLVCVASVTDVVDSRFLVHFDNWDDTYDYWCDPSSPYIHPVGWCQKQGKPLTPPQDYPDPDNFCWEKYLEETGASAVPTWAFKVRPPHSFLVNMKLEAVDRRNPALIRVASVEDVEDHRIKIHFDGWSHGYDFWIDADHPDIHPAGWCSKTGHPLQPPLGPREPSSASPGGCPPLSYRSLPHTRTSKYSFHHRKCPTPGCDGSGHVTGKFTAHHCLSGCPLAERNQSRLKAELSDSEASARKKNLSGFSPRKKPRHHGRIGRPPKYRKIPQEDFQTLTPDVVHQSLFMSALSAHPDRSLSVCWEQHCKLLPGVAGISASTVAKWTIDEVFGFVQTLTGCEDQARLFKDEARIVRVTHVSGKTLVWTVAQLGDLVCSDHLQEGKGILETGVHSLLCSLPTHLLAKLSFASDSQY
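Read-out is AlphaScreen signal from streptavidin donor and nickel chelate acceptor beads (10 ug/mL final each) bridging L3MBTL1 (50 nM) and biotinylated K9-monomethylated H3(1-15) peptide (75 nM), after 30 min compound exposure at room temperature.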
JMJD2A Tudor = inhibitors of human JMJD2A Tudor domain | 390,000 compounds, 4.4% hits | Potency, µM (titrated, usually from 114 µM), actives largely listed as inhibitors | AlphaScreen JMJD2A-Tudor / H3K4me3 peptide binding; note: nearly all actives have a fitted effect of over 50% in size
HP1b chromo inh = blocks HP1-beta chromodomain binding to methylated histone tails; P83916; AlphaScreen HP1-beta / biotin-H3K9me3 peptide binding; Potency, µM (top dose mostly 114 µM), most hits filed as inhibitors; 390,000 compounds, 0.56% hits; AID 540317; note: nearly all actives have a fitted effect of over 70% in size
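Compound inhibition of the preformed complex between 50 nM HP1-beta and 50 nM biotinylated H3K9me3 peptide was read by AlphaScreen. Buffer was PBS pH 7.4 with 0.01% Tween-20. Incubations ran 30 min at room temperature, with 10 ug/mL donor/acceptor beads.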
Numbers stand for hits; i = inactive; ? = inconclusive; nt = no result shown; [ ] = dose if it differs, or a comment. Shown are actives, neighbours in structure and some others; about 12% of the full set was active somewhere. Calls come from the whole dose curve; as a rule, active = well fitted curve in the direction sought with a large enough effect; inconclusive = small, poorly fitted or top-dose-only effect, or another doubt; inactive = no such curve, though single readings can be large; an effect the other way counts as inactive or inconclusive.

SMILES	Sfp PPTase inh	G9a block	BAZ2B block	L3MBTL1 block	JMJD2A Tudor	HP1b chromo inh
COC(=O)CNC(=O)c1ccc(NS(=O)(=O)c2cc([N+](=O)[O-])ccc2Cl)cc1	i	56.2µM	i	i	i	i
O=C(COc1ccc(Cl)cc1Cl)NNC(=S)NC(=O)c1ccco1	?	7.9µM	i	nt	?	?
COc1ccccc1-n1c(=S)[nH]c2c(sc(=S)n2-c2ccccc2)c1=O	i	i	i	i	?	i
COc1ccc(OC)c(NC(=O)Cn2cnc3sc(C)c(S(=O)(=O)N4CCN(c5ccccc5OC)CC4)c3c2=O)c1	nt	i	i	nt	i	i
N#CC1=C2N=C(N)c3c(sc4c3CCCCC4)N2C2=C(C(=O)CCC2)C1c1ccccc1 (stereo not drawn)	i	i	44.7µM	i	?	i
COCC(=O)N1CCC2(CCCN(c3cccc(-c4ccccc4)c3)C2)CC1	i	i[12.7 µM]	nt	nt	nt	nt
NCCC[C@@H](CC(=O)N[C@@H]1CCCC[C@H]1C(=O)N[C@H](CC(=O)N[C@@H](CCC(=O)O)CC(=O)O)Cc1ccccc1)NC(=O)C[C@H](CO)NC(=O)[C@@H]1CCCC[C@H]1N	i	nt	nt	nt	nt	nt
NNc1ccc(Cc2ccc(Cl)cc2Cl)nn1	i	i	2.82µM	12.6µM	28.2µM	i
COCCOC(=O)c1c(C)nc(SCC(=O)Nc2ccc(OC)cc2)c(C#N)c1-c1ccco1	i	44.7µM	i	nt	i[11.4 µM]	i
COC(=O)c1sc(-c2ccccc2)cc1NC(=O)c1cccc(F)c1	nt	i	i	nt	i	i
C(=N\Nc1ccc2nncn2n1)/c1ccccn1	32µM	i	i	i	?	i
CC(C)C[C@@H](CNCC(=O)[C@H](Cc1c[nH]c2ccccc12)NC(=O)c1[nH]cnc1C(=O)N[C@H](CN)CC(C)C)NC(=O)c1nc[nH]c1C(=O)N[C@@H](CC(=O)O)C(=O)O	nt	nt	nt	nt	39.8µM	?
COc1ccc(CN2CCC(C(=O)N3CCCC(C)C3)CC2)cc1OC (stereo not drawn)	i	17.8µM	50.1µM	i	17.8µM	i
CCN1CCN(Cc2nc3ccc([N+](=O)[O-])cc3c(=O)n2-c2ccc(OC)cc2OC)CC1	i	i	i	nt	i	i
Oc1ccc(N2CCN(c3ncnc4sc(-c5ccccc5)cc34)CC2)cc1	20µM	3.2µM	40µM	?	16µM	?
Cn1c(=O)cc(OCC(=O)NCCCN2CCN(c3cccc(Cl)c3)CC2)c2ccccc21	i	50.1µM	i	i	i	i
Cc1cc(C)n(-c2nc3ccccc3s2)n1	i	i	i	i	i	i
O=[N+]([O-])c1cc(C(F)(F)F)ccc1NCCNC(=S)Nc1ccc(Cl)cc1	i	28.2µM	20µM	i	?	i
Cc1c(NC(=S)N/N=C/c2ccc(O)cc2)c(=O)n(-c2ccccc2)n1C	i	i	i	i	i	i
Cc1cc(/C=C2\SC(=S)NC2=O)cc(C)c1O	i	39.8µM	?	i	i	i
CCN(CC)c1ccc(NS(=O)(=O)c2cc(-c3onc(C)c3C)ccc2OC)c(C)c1	nt	8.91µM	i	nt	?	i
O=C(O)c1c[nH]c2c(C(F)(F)F)cccc2c1=O	i	35µM	?	nt	25µM	i
COc1ccc2nc(NC(=O)CSCc3c(C)noc3C)sc2c1	nt	?	i	i	i	i
O=C(Cn1nc(-c2ccccc2)c2ccccc2c1=O)NCC1CCCO1 (stereo not drawn)	i	i	i	i	i	i
Cc1ccc(OCC(=O)N/N=C/C=C/c2ccco2)c(Br)c1	50.1µM	44.7µM	i	nt	?	i
SMILES	Sfp PPTase inh	G9a block	BAZ2B block	L3MBTL1 block	JMJD2A Tudor	HP1b chromo inh
O=C(Nc1ccc2[nH]c(=S)sc2c1)Nc1ccccc1F	?	45µM	?	i	i	i
CC(C)OCCCNC(=O)CSc1c2c(nc3ccc(Cl)cc13)CCCC2	nt	i	nt	nt	i	i
COCCN1C(=O)c2oc3ccc(C)cc3c(=O)c2C1c1ccc(C(=O)OC)cc1 (stereo not drawn)	nt	i	i	nt	i	i
O=C(O)c1ccc(CSc2nc(-c3ccccc3)cc(C(F)(F)F)n2)cc1	i	i	i	i	i	i
C#CCOCCOCCOCCNc1nc(N2CCN(C(=O)CCCCCCCCCCNC(=O)Cn3cc(CCCCCN)nn3)CC2)nc(N2CCN(C(=O)CCCCCCCCCCNC(=O)Cn3cc(C[C@@H](C)O)nn3)CC2)n1	nt	i[2.33 µM]	79µM	i	25µM	i
COc1ccc(OCC(=O)Nc2ccc3c(c2)nc(CCN2CCOCC2)n3C)cc1	i	56.2µM	i	i	i	i
CC(=O)c1cccc(NC(=O)CSc2nnc3ccc(-c4ccc(Br)cc4)nn23)c1	nt	i	i	nt	i	i
CCOc1ccc(NC(=O)c2cccc3c(=O)c4c([nH]c23)CCCC4)cc1	nt	i	i	nt	i	i
CC(C)(C)OC(=O)Cc1nnc(-c2cc3ccccc3[nH]2)s1	nt	nt	nt	nt	i	nt
CCOC(=O)CC(NC(=O)CCc1c(C)nc2c(c1C)c(=O)n(C)c(=O)n2C)c1ccc(OCC)c(OC)c1 (stereo not drawn)	nt	i	i	nt	i	i
